In PubChem BioAssay (Tox21):
Inconclusive results are not listed. A call without a number means that no potency is given here. Activity calls are given as the source filed them. Calls come from the whole dose curve.
Potency is the fitted concentration of half-maximal effect.

What follows are molecules tested on estrogen-related receptor alpha (ERRalpha) with PGC-1alpha coactivator, human (assay: qHTS assay to identify small molecule antagonists of the estrogen related receptor signaling pathway with the pleiotropic PPARgamma coactivator (PGC) (AID 1224821; note: nearly all actives have a fitted effect of over 50% in size)). Conditions: ERR/PGC reporter cell line, luciferase, antagonist mode; series mostly up to 46.1 µM.
Description: National Center for Advancing Translational Sciences [NCATS]
NIH Chemical Genomics Center [NCGC]
U.S. Environmental Protection Agency [EPA]
National Institutes of Environmental Health Sciences [NIEHS]
National Toxicology Program [NTP]
U.S. Food and Drug Administration [FDA]
Estrogen related receptors (ERRs), the first orphan nuclear receptors discovered, play an important role in the control of cellular energy metabolism. ERRs are required for high-energy production in response to the environmental challenges. The pleiotropic PPARgamma coactivator (PGC) is a major partner of ERR and a key regulator in energy homeostasis. Together they have been implicated in the etiology of metabolic disorders such as Type 2 diabetes and metabolic syndrome. ERR-alpha was also identified as an adverse marker for breast cancer progression; ERR-alpha-positive tumors have a poor prognosis. To screen and to identify environmental compounds that perturb the ERR and PGC/ERR signaling pathways could provide valuable information for potential therapeutic or preventive measures in the treatment of metabolic disease. For identifying PGC/ERR antagonists, PGC/ERR cell line (provided by NTP) has been used to screen LOPAC library.
Tox21 Assay Protocol Summary:
The PGC/ERR cells were dispensed at 2,000 cells/5 ul/well in 1536-well white plates using a Multidrop dispenser. After the assay plates were incubated at a 37 C/5% CO2 incubator for 6 hours, 23 nL of compounds dissolved in DMSO, positive and negative controls or DMSO only was transferred to the assay plate by a pin tool. The plates were incubated at 37 C for 18 hours. 4 ul/well of One-Glo reagent was added into the assay plates using a Flying Reagent Dispenser. After 30 min incubation at room temperature, the luminescence intensity in the plates was measured using a ViewLux plate reader.
With `CC12NC(Cc3ccccc31)c1ccccc12` (stereo not given) the Potency was “inactive”.
`NC(=O)COc1c(F)cc(SCCNS(=O)(=O)c2ccccc2)cc1F` was tested, and the Potency was “inactive”.
With `CC1OC1P(=O)(O)O` (stereo not given) the Potency was “inactive”.
In the case of `CC(=O)[C@H]1CCC2C3CC[C@H]4C[C@H](O)CC[C@]4(C)C3CC[C@@]21C` (stereo not given in full), the Potency is reported as “inactive”.
In the case of `CC(N)c1cccc(Cl)c1Cl` (stereo not given), the Potency is reported as “inactive”.
For `Cn1cnc(CCN)c1`, the Potency was “inactive”.
For `N#C/C(=C/c1ccc(O)c(O)c1)C(N)=S`, the Potency was “inactive”.
In the case of `C[C@]12N[C@H](Cc3ccccc31)c1ccccc12`, the Potency is reported as “inactive”.
For `CC(=O)NCCc1c[nH]c2ccccc12`, the Potency was “inactive”.
In the case of `COc1ccc(CNC(=O)/C=C/c2ccc3[nH]cc(CCN(C)C)c3c2)cc1`, the Potency is reported as “inactive”.
`NC(=O)c1cc(N2CC2)c([N+](=O)[O-])cc1[N+](=O)[O-]` was tested, and the Potency was “inactive”.
`NC(N)=NOCC[C@H](N)C(=O)O` was tested, and the Potency was “inactive”.
With `NCCCP(=O)(O)O` the Potency was “inactive”.
For `O=C1CCCN1CC#CCN1CCCC1`, the Potency was “inactive”.
For `Nc1ccc([N+](=O)[O-])cc1`, the Potency was “inactive”.
`CC(Cc1ccc(OCC(=O)O)cc1)NCC(O)c1cccc(Cl)c1` (stereo not given) was tested, and the Potency was “inactive”.
With `CN1C2CCC1CC(OC(c1ccccc1)c1ccccc1N)C2` (stereo not given) the Potency was “inactive”.
With `C[C@H](Cc1ccc2c(c1)OC(C(=O)O)(C(=O)O)O2)NC[C@H](O)c1cccc(Cl)c1` the Potency was “inactive”.
In the case of `CCCN(CCC)[C@@H]1CCc2ccc(O)cc2C1`, the Potency is reported as “inactive”.
`CC(C)(C)OC(=O)NC1[C@H]2CNC[C@@H]12` (stereo not given in full) was tested, and the Potency was 15.5 µM (active).
With `CP(=O)(O)C1=CCNCC1` the Potency was “inactive”.
With `CCCN1CCO[C@@H]2c3cc(O)ccc3OC[C@H]21` the Potency was “inactive”.
With `OCc1cnc[nH]1` the Potency was “inactive”.
In the case of `NC(CCCCCP(=O)(O)O)C(=O)O` (stereo not given), the Potency is reported as “inactive”.
In the case of `CCOC(=O)c1ncn2c1[C@@H]1CCCN1C(=O)c1cc(OC)ccc1-2`, the Potency is reported as “inactive”.
With `CS(=N)(=O)CC[C@H](N)C(=O)O` (stereo not given in full) the Potency was “inactive”.
With `COc1cc(C(O)CN)ccc1O` (stereo not given) the Potency was “inactive”.
In the case of `O=C(Nc1ccccc1-c1ccc(Cl)cc1)c1cccnc1Cl`, the Potency is reported as “inactive”.
With `NC(=O)CN1CC(O)CC1=O` (stereo not given) the Potency was “inactive”.
In the case of `CN(C(=O)Cc1ccc(Cl)c(Cl)c1)C(CN1CCCC1)c1cccc(OCC(=O)O)c1` (stereo not given), the Potency is reported as “inactive”.
`NC1CCc2cc(O)c(O)cc2C1` (stereo not given) was tested, and the Potency was “inactive”.
With `CN[C@@H]1C[C@@H](c2ccc(Cl)c(Cl)c2)c2ccccc21` the Potency was “inactive”.
In the case of `CCCCCCCCCCCCCC(=O)O[C@@H]1[C@@H](C)[C@@]2(O)[C@@H](C=C(CO)C[C@@]3(O)C(=O)C(C)=C[C@@H]23)C2C(C)(C)[C@@]21OC(C)=O` (stereo not given in full), the Potency is reported as “inactive”.
For `CC(C)[C@H]1CN[C@H](C(=O)O)[C@H]1CC(=O)O`, the Potency was “inactive”.
With `NCC(CP(=O)(O)O)c1ccc(Cl)cc1` (stereo not given) the Potency was “inactive”.
With `O=[N+]([O-])c1c(Cl)c(Cl)cc(Cl)c1Cl` the Potency was “inactive”.
For `Clc1cc(I)cc(Cl)c1NC1=NCCN1`, the Potency was “inactive”.
`CCN(CC)c1ncnc2c1ncn2[C@@H]1O[C@H](COP(=O)(O)OP(=O)(O)C(Br)(Br)P(=O)(O)O)[C@@H](O)[C@H]1O` was tested, and the Potency was “inactive”.
With `CCN1C[C@@]2(COC)C3[C@@H](OC)C4[C@H]1C3([C@@H]1C[C@@]3(O)[C@H](OC(=O)c5ccccc5)[C@@H]1[C@]4(OC(C)=O)[C@@H](O)[C@@H]3OC)[C@H](OC)C[C@H]2O` the Potency was “inactive”.
For `NCCc1c[nH]c2ccc(O)cc12`, the Potency was “inactive”.
